# According to PubChem BioAssay AID1001 (Sanford-Burnham Center for Chemical Genomics, 2008):
# About 50 (0.03%) of roughly 200,000 compounds were called active. Only a selection was taken, and actives are over-represented in it overall. Entries with a potency or affinity are not part of this list. A number with no mark means an inactive call. The rule behind the calls is not given here.
# Biological target: Alkaline phosphatase, tissue-nonspecific isozyme (Homo sapiens) (UniProt P05186)
# Assay: human TNAP enzyme activators, primary screen, biochemical, luminescent, no phosphate acceptor, uHTS (AID 1001)
# Conditions: purified TNAP, luminescent activation assay, at 20 µM, active compounds read high
# Sequence of Alkaline phosphatase, tissue-nonspecific isozyme (Homo sapiens) (P05186 whole entry, looked up): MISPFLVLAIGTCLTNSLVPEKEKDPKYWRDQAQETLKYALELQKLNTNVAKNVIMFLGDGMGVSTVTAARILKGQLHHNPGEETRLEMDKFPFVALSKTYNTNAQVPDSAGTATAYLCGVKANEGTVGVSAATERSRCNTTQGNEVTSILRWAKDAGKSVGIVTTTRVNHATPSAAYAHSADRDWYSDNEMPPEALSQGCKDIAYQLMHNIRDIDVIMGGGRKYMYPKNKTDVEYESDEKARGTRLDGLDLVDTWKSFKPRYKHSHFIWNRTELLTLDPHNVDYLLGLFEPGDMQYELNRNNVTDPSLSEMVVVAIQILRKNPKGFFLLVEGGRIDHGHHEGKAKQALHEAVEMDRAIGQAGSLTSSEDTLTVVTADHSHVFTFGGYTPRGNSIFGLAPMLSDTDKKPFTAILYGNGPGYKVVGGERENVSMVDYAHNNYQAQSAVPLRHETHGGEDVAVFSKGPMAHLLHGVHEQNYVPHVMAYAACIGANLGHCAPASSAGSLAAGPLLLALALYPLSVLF
row,SMILES,activation fold
1,CC(=O)c1ccc(NC(=O)COc2ccc3c(c2)OCO3)cc1,1.1
2,Cc1cccc(C)c1NC(=O)C1(N(Cc2ccco2)C(=O)c2ccccn2)CCCC1,1
3,COc1ccc(C(=O)N/C(=C\c2ccccc2)C(=O)NC(CC(C)C)C(=O)O)cc1 (configuration not stated),1.1
4,O=C(O)c1ccc(CNC(=O)c2ccc(C(F)(F)F)cc2)cc1,1
5,Cc1cc(N2CCCCC2)nc(N)n1,1.1
6,Cn1cc(Cl)c(C(=O)NC2CCCC2)n1,1.1
7,Cc1cc([N+](=O)[O-])nn1CC(=O)Nc1cc(F)ccc1F,1
8,Clc1ccc(OCCn2ccnc2)c(Cl)c1,1
9,Cn1cc(Cl)c(C(=O)NC2CCCCCC2)n1,1.2
10,CC(C)N1CCC2(CC1)C(C#N)=C(N)NC(S)=C2C#N,5.8 (active)
11,CC(C)(C)c1ccc(C(=O)NNC(=O)c2ccc(Cl)cc2)cc1,1.9
12,COCCCNC(=O)CCC(=O)NNc1nc2ccccc2c2nc(-c3ccccc3)nn12,2.3
13,O=c1[nH]c(NCCO)nc2c1C1(CCCCC1)Cc1ccccc1-2,1
14,Cn1nc(CC(=O)NC2CCCCC2)c2ccccc2c1=O,1.1
15,Cc1ccc(C)c(NC(=O)CS(=O)(=O)c2c[nH]c3ccccc23)c1,1
16,Cc1nn(C)cc1/C=C/C(=O)c1ccccc1,1.1
17,COCc1nnc(NC(=O)c2ccc(OC)cc2OC)s1,1.1
18,C/C(=N\NC(=O)c1nn(C)cc1Cl)c1ccncc1,1.2
19,Cc1c2cc(O)c(=O)cc-2oc2cc(O)c(O)cc12,0.4
20,COc1ccc(-n2cc(CNCCc3cscn3)c(-c3ccccc3Cl)n2)cc1,1.1
21,CCOC(=O)C1(Cc2cccc(OC)c2)CCN(Cc2cnc(C)s2)CC1,1
22,Cc1nc(N2CCN(C(c3ccccc3)c3ccccc3)CC2)nc2c1C(=O)CCC2,1.1
23,CCOc1ccc(N(C(=O)c2cnsn2)C(C(=O)NC2CCCCC2)c2ccncc2)cc1 (configuration not stated),1.2
24,COc1ccccc1CNC(=O)Cc1ccc(Br)cc1,1.2
25,Cc1cc(C)c(NC(=O)CN2CCN(C)CC2)c(C)c1,1.2
26,CC(C)OC(=O)C1C2C=CC3(CN(C(C)c4ccc(Br)cc4)C(=O)C13)O2 (configuration not stated),1.1

row,SMILES,activation fold
1,COc1ccc(Cl)cc1NC(=O)CN1CCC(n2nnc3cc(F)ccc32)CC1,1.5
2,COC(=O)c1ccc(/C=C2\N=C(SC)SC2=O)cc1,1.1
3,COc1ccc(C(C)=O)c(Oc2nc(CN3CCOCC3)nc3scc(-c4cccs4)c23)c1,1
4,C=CCNC(=S)NNC(=O)C(CCC(C)C)CC(C)(C)O (configuration not stated),1.1
5,CCOCCCNC(=O)CCC(=O)NNc1nc2ccccc2c2nc(-c3ccccc3)nn12,2.1
6,C/C(=N\NC(=O)c1ccc(Cn2cc([N+](=O)[O-])cn2)o1)c1cccc(NC(=O)C(C)C)c1,1.1
7,CCc1ccc(CNC(=O)Cn2nc(-c3ccccc3)ccc2=O)cc1,1
8,Cc1cc2oc(=O)cc(CN3CCN(Cc4ccccc4)CC3)c2cc1Cl,1
9,Cc1cc(Cl)ccc1OCC(=O)NCCOC(=O)Nc1sc(=S)n(C)c1C,1.2
10,Cc1cc([N+](=O)[O-])nn1CC(=O)Nc1ccc(F)cc1,1.1
11,O=C(Nc1cccc2ccccc12)c1ccc([N+](=O)[O-])s1,1
12,COc1ccccc1NC(=S)NNC(=O)c1nn(C)c(C)c1Cl,1.2
13,Cn1ncc2c(NNC(=O)c3ccc(Cl)cc3Cl)ncnc21,2.4
14,CC1CCN(Cc2nc(Cl)c3c4c(sc3n2)CCC4)CC1,1
15,Cc1sc(NC(=O)CSc2nnc(COc3ccc(Cl)cc3)n2C)c(C#N)c1C,1.1
16,CC(C)=CCSc1nnc([C@@H](NC(=O)OC(C)(C)C)C(C)C)o1,1.1
17,CNC(=O)N(O)C1N(C)C(=O)N(Cc2ccccc2)C1(C)C (configuration not stated),1.1
18,Cc1ccc(/C=N/NC(=O)c2nn(C)cc2Cl)cc1,1.1
19,COc1ccc(/C=C2/SC(=O)N(CC(=O)NCCC(C)C)C2=O)cc1OC,1.1
20,CCC(=O)Nc1ccc(/C(C)=N\NC(=O)c2ccc(C)s2)cc1,1
21,Cn1c(N/N=C2\CCCc3ccccc32)nc2c1c(=O)n(Cc1ccccc1)c(=O)n2C,2.9
22,COC(=O)Nc1nnc(CCc2ccccc2)s1,0.9
23,Cc1ccccc1NC(=O)c1ccc(S(=O)(=O)C(F)F)cc1,1.1
24,COC(=O)c1ccc(N=Cc2c(C(F)(F)F)[nH][nH]c2=O)cc1,0.8
25,CNC(=S)NNC(=O)c1ccc2c(c1)OCO2,1.6
26,CCCCCCCC(=O)NNC(=O)c1ccc(F)cc1,2.1

row,SMILES,activation fold
1,COc1ccc(Cl)cc1NC(=O)CN1CCC(n2nnc3ccccc32)CC1,1.1
2,COc1ccc(CN2CCNC(=O)C2CC(=O)NCc2ccc(C)s2)c(OC)c1 (configuration not stated),1.1
3,COc1ccc2nc(Nc3nc(CSc4nc5ccccc5[nH]4)cc(=O)[nH]3)nc(C)c2c1,2.4
4,CN(CCO)C(=O)CCC(=O)Nc1ccc(S(N)(=O)=O)cc1,1.1
5,COC(=O)c1ccc2nc(Nc3nc4ccc(F)cc4s3)sc2c1,1.2
6,O=C(OCc1cc2ccccc2[nH]c1=O)C1CCCO1 (configuration not stated),1.1
7,COc1nc(-c2cnccn2)sc1C,1.1
8,Cc1ccc(-c2csc(NC(=O)CSC3=NCCS3)n2)cc1,1.1
9,Cc1cc(NC(=O)CCC(=O)N(Cc2ccco2)C(C(=O)NC2CCCCC2)c2cccs2)no1 (configuration not stated),1.1
10,CN(C)CCNC(=O)c1ccc(-c2nn(C)c(=O)c3ccccc23)cc1,1.1
11,CCOC(=O)N1CCC(NC(=O)CSc2cc(=O)n(CC)c3ccccc23)CC1,1.2
12,COc1cccc(OCCOCCNCCO)c1,1.1
13,CC(C)CC(CC(C)C)=NNC(=O)c1ccc2c(c1)OCO2,1.1
14,Cc1ccc(Nc2nc(N)nc(CN3CCN(C(=O)c4ccco4)CC3)n2)cc1Cl,1
15,OCCNc1ncnc2c1c(-c1ccccc1)c(-c1ccccc1)n2Cc1ccco1,1.1
16,O=C(Nc1ccccc1-c1ccccc1)NC1CC2CCCC(C1)N2Cc1ccc(F)cc1 (configuration not stated),2.7
17,CC(C)(Oc1ccc(Cl)cc1)C(=O)NCc1ccc(S(N)(=O)=O)cc1,1.2
18,Cn1c(=O)c2c(ncn2CC(=O)N/N=C/c2ccco2)n(C)c1=O,1.1
19,Fc1ccc(C2CC(c3ccc(F)cc3)n3ncnc3N2)cc1 (configuration not stated),1.1
20,O=C(NNc1ccccn1)C(=O)NNS(=O)(=O)c1ccc(F)cc1,2.7
21,Cc1cc2cc3c(cc2nc1SCC(=O)O)CCC3,1
22,CN(C)CCNc1ccc(-c2nn(C)c(=O)c3ccccc23)cc1[N+](=O)[O-],1
23,CCN(CC)c1ccc(N=Cc2ccc(N(CC)CC)cc2O)cc1,6 (active)
24,O=C(NC1CCCCC1)C1CCN(C(=O)c2ccc(-c3ccccc3)cc2)CC1,1.1
25,O=C(CCC(=O)Nc1ccc(Cl)cc1Cl)NNC(=O)Nc1ccccc1,1.3
26,Cc1cccc(-c2nsc(SCC(=O)N3CCCC3)n2)c1,1.1

row,SMILES,activation fold
1,CCOc1ccccc1NC(=O)NC1CC2CCCC(C1)N2Cc1nnnn1CCc1ccccc1 (configuration not stated),1.4
2,c1ccc2c(c1)Nc1nccnc1S2,1
3,OC(Cn1ccnc1)c1ccc(Cl)cc1Cl (configuration not stated),1
4,COc1ccccc1CC(Cc1nc2ccccc2[nH]1)c1nc2ccccc2[nH]1 (configuration not stated),2.8
5,S=C(NCCCn1ccnc1)Nc1ccc(Cl)cc1Cl,1
6,Cc1nc(Nc2nc(CSc3nc4ccccc4[nH]3)cc(=O)[nH]2)nc2ccccc12,2.5
7,Cn1c(C(=O)NCC2CCCO2)cc2c(=O)n(C)c3ccccc3c21 (configuration not stated),1.1
8,N#Cc1c(SCC(=O)O)nc(-c2ccccc2)c2c1CCCC2,1
9,COCCNC(=S)N/N=C(\C)c1ccccc1OC,1.1
10,CCN1/C(=C/C(C)=C/c2sc3ccccc3[n+]2CC)Sc2ccccc21,0.4
11,CCSC1=C(C#N)C2(CCCC2)C(C#N)=C(N)N1,1
12,CCCCC(=O)Nc1ccc(C(=O)OC2CCCCC2)cc1,1
13,CCNC(=S)NNC(=O)c1cc(C)nc2ccccc12,1.7
14,Cc1cccc(NCc2nc(-c3ccccc3)no2)c1,1.1
15,CCC(C)NC(=O)CSC1=Nc2ccccc2C2=NC(c3ccccc3)C(=O)N12 (configuration not stated),1
16,O=C(CCC(=O)NNc1nc2ccccc2c2nc(-c3ccccc3)nn12)NCCCN1CCCC1=O,1.1
17,CC(=O)Nc1ccc(S(=O)(=O)NCc2ccccn2)cc1,1.1
18,Cc1ccc(O)c(-c2cc(-c3ccccc3[N+](=O)[O-])[nH]n2)c1,2.3
19,O=[N+]([O-])c1ccccc1-c1cc(-c2ccccc2O)n[nH]1,2.1
20,CCCc1cc(C(=O)NNC(=S)NCC)c2ccccc2n1,1.1
21,Cc1cc(NC(=O)CN2CCN(C)CC2)no1,1.1
22,COc1ccc(S(=O)(=O)Nc2ccccc2C)cc1,1
23,COc1ccc(-n2cc(CNCCc3nc(C)cc(C)n3)c(-c3ccccc3Cl)n2)cc1,1
24,COc1ccc(C(CNC(=O)CN2C(=O)NC3(CC(C)CC(C)(C)C3)C2=O)N2CCOCC2)cc1 (configuration not stated),1.2
